In all, about 310,000 compounds went through this assay and about 14,000 (4.5%) showed an effect of 50% or more. Effects have a minus sign here. The sample as a whole holds a higher share of strong results than the screen did.
target: human ether-à-go-go-related gene (hERG) potassium channel (human, UniProt Q12809); assay: primary screen, population patch clamp on CHO cells stably expressing hERG; higher = less effect of the substance
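Also: peak tail current of the secondary pulse compared with the same well before compound.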

human ether-à-go-go-related gene (hERG) potassium channel, sequence (Q12809 whole entry, looked up): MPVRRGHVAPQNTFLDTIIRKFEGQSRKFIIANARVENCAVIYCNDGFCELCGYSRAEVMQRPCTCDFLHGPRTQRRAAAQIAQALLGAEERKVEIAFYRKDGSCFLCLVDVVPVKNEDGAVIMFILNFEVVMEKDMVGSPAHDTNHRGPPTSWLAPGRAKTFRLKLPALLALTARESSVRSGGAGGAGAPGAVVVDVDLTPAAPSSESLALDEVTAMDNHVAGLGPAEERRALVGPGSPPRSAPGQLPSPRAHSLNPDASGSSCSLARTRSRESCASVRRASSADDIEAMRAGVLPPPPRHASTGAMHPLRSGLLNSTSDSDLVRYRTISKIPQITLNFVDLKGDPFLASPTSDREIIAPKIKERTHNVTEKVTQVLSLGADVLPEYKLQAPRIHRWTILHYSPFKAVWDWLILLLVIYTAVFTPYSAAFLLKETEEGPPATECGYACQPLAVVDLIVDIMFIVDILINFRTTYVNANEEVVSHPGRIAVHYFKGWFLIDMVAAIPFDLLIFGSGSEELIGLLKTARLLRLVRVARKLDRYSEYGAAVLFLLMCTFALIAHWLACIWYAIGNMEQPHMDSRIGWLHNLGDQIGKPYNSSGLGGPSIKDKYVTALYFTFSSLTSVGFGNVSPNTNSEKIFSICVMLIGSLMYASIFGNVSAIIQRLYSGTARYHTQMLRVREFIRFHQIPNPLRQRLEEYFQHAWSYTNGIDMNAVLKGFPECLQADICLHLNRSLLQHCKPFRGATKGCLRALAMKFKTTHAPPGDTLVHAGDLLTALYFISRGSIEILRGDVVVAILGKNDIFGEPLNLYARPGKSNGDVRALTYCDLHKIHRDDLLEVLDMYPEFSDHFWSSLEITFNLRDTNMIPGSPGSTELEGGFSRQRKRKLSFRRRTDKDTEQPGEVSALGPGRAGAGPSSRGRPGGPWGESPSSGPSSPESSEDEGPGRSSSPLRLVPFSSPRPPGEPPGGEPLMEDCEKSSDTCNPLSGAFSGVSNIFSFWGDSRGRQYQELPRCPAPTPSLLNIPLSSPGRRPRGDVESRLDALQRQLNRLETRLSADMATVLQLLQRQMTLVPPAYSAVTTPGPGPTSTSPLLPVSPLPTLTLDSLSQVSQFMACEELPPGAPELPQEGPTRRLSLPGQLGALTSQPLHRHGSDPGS

Row | SMILES | hERG current change (%, negative = inhibition) at 10uM
1 | Cc1cc(C(C)(C)C)n2nc(C)c(-c3ccccc3)c2n1 | 13.9%
2 | CC1Cc2nc(SCC(=O)N3CCCC3)n(C)c(=O)c2S1 (stereo not shown) | -7.79%
3 | Cc1ccc(Sc2ccc([N+](=O)[O-])cc2[N+](=O)[O-])nc1 | -19.1%
4 | S=C(NCCN1CCOCC1)Nc1ccc(Br)cc1 | 5.71%
5 | COc1ccc(NC(=O)C(=O)NCC(c2ccco2)N2CCc3ccccc3C2)cc1OC (stereo not shown) | -69.4%
6 | Nc1cncc(C(=O)O)c1 [26671297] | 4.06%
7 | Nc1nc2ccccc2n1/N=C/c1cccnc1 | 2.44%
8 | COc1cc(/C=N/Nc2nc3ccccc3[nH]2)cc(OC)c1O | -55.9%
9 | Cc1ccc(C)n1-c1ccc(-c2nnco2)cc1 | 8.42%
10 | COc1cccc(NC(=O)CCc2nnc3ccc(N4CCN(c5cccc(OC)c5)CC4)nn23)c1 | 13.6%
11 | O=C(CC(Nc1ccccc1)C(=O)O)c1ccccc1 (stereo not shown) | 11.2%
12 | CCCCN(C)CCNC(=O)c1cc2c(-c3ccccc3F)nn(C)c2s1 | -48%
13 | Cc1ccc(NC(=O)CN(C)C(=O)CSc2nc3ccccc3c(=O)n2Cc2ccco2)cc1 | -71.1%
14 | Cc1ccc2[nH]c(=O)c(CN(CC3CCCO3)C(=S)NCc3ccco3)cc2c1 (stereo not shown) | -8.49%
15 | Cc1cccc(CSc2nnc([C@@H]3CCCN3C(=O)OC(C)(C)C)o2)c1 | 4.85%
16 | COCc1cc(CN2CCN(CCc3ccccc3)C(CCO)C2)ccc1OC (stereo not shown) | -56.9%
17 | COc1ccc(-n2cc(CNCC3CCOCC3)c(-c3cccc(F)c3)n2)cc1 | -78.5%
18 | CC(=O)c1cccc(NC(=O)NCc2cccnc2)c1 | 12.2%
19 | Cc1cc(C)c2nc(-c3ccccn3)cc(C(=O)n3cccn3)c2c1 | 22.9%
20 | O=c1[nH]c2ccccc2n2c(C(F)(F)F)nnc12 | 14%
21 | CCCNC(=O)c1cc(Cl)c(NC(=O)C2=CSCCO2)cc1OC | 16.5%
22 | COc1ccccc1C(=O)NC(C)c1ccc(-n2ccnc2)cc1 (stereo not shown) | -52.6%
23 | C[C@@H]1CC[C@H]2C(=O)N3[C@@H](CC[C@@H](C)[C@@H]3c3ccc(Br)cc3)C(=O)N2[C@H]1c1ccc(Br)cc1 | 5.03%

Row | SMILES | hERG current change (%, negative = inhibition) at 10uM
24 | CC(C(=O)Nc1ccc(C#N)cc1)N1CCN(C(=O)C2CC2)CC1 (stereo not shown) | -61.2%
25 | CCN1CCN(CCn2c(=S)[nH]c3ccccc3c2=O)CC1 | -10.5%
26 | COc1ccc(-c2cnc(SCCNC(=O)c3ccc4c(c3)OCO4)[nH]2)cc1 | -5.44%
27 | CC1CCc2sc(C(=O)NCC(c3ccco3)N3CCCCC3)cc2C1 (stereo not shown) | -30.8%
28 | CCCNC(=O)CN(C)S(=O)(=O)c1c(C)cc(C)cc1C | 6.62%
29 | Cc1ccc(NC(=O)[C@@H](C)NC(=O)[C@@H]2Cc3ccccc3CN2)cc1 | -14.9%
30 | Cc1ccsc1/C=N/NC(=O)c1ccc2nc[nH]c2c1 | -2.67%
31 | O=C(CCCc1ccccc1)c1ccc2c(c1)OCCO2 | -5.25%
32 | COC(=O)C(C)Sc1ccc2nnc(-c3ccccc3)n2n1 (stereo not shown) | -30.8%
33 | CCCCCCc1ccc(N2C[C@H](CCCCC)[C@@H](CC(=O)NCc3ccc(OC)cc3)C2=O)cc1 | -16.6%
34 | CN(CC(=O)Nc1ccccc1Cl)C(=O)COC(=O)C1CCN(c2ccc(C(F)(F)F)cn2)CC1 | -29.8%
35 | COc1ccc(-c2csc3nc(C)nc(N4CCCCC4)c23)cc1OC | -7.85%
36 | CCc1ccc(N2CC(C(=O)OCC(=O)Nc3ccc(C#N)cc3)CC2=O)cc1 (stereo not shown) | -57.9%
37 | O=C(c1ccccc1F)N1CCN(c2ccc([N+](=O)[O-])c(N3CCOCC3)c2)CC1 | 14.2%
38 | O=C(CCN1C(=O)c2ccncc2C1=O)NCc1ccc(Cl)cc1 | -51.9%
39 | COCCNC(=O)c1cn(C)c2ccc(S(=O)(=O)N(C)C3CCCCC3)cc2c1=O | -27.7%
40 | Cc1ccc(N(C(=O)c2snc(C(N)=O)c2N)C(C(=O)NCC2CCCO2)c2ccc(C)o2)c(C)c1 (stereo not shown) | -40.9%
41 | CN(C)S(=O)(=O)N1CCN(C(=O)c2cccs2)CC1 | 7.17%
42 | CCn1cc(CNCc2cn[nH]c2-c2cc3ccccc3o2)cn1 | -14.1%
43 | Nc1ncncc1-c1ccc2ccccc2c1 | -7.48%
44 | CCOc1ccc(N2C(=O)/C(=C/c3ccco3)N(C)C2=S)cc1 | -4.46%
45 | COc1cc(C(=O)NC(C)c2ccc(-n3ccnc3)cc2)cc(OC)c1C (stereo not shown) | -72.9%
46 | Cc1nnc2ccc(N3CCN(c4cccc(C(F)(F)F)c4)CC3)nn12 | -61.8%

From publication PMC4336329 (PLoS ONE, 2015)
